The results in this text go back to PubChem BioAssay (NCATS).

Where “and” joins values, the source holds several entries; their conditions need not be identical. Equal values may be shown once. Unmarked numbers belong to inactive results. For part of these data: Results with a measured potency or affinity are listed apart. Calls of active or inactive are those of the source.

For assay [1] the following is noted: Ebola virus entry assay, green fluorescence channel.
For assay [2] the following is noted: Ebola virus entry assay, blue channel fluorescence.
For assay [3] the following is noted: Ebola virus entry assay, green fluorescence channel. The source holds these as a separate data set.
The conditions of assay [4]: Ebola virus entry assay, ratio channel readout.
The conditions of assay [5]: Ebola virus entry assay, blue channel fluorescence. This is another data set of the same source.
For assay [6] the following is noted: Ebola virus entry assay, ratio channel.
Wherever efficacy is given: 0% is about no effect.

In the case of `Cc1ccc(-n2[nH]c(C)c(N=Nc3cccc(-c4cccc(C(=O)O)c4)c3O)c2=O)cc1C`, the efficacy in assay [1] was 128%. Moreover, the compound was called inactive in assay [2], in assay [3], in assay [4], in assay [5] and in assay [6].
As a reminder, the AC50 is the concentration giving half of the maximal activity seen. With `COc1ccc([C@@H]2Sc3ccccc3N(CCN(C)C)C(=O)[C@@H]2OC(C)=O)cc1`, in assay [1], the efficacy is 53.7%. Also, the compound was called inactive in assay [2], in assay [3] and in assay [4]. The AC50 in assay [5] is 28.2 µM (active); in assay [6], 25.1 µM (active).
Turning to `O=C1c2c(O)ccc(O)c2C(=O)c2c(NCCNCCO)ccc(NCCNCCO)c21`, in assay [1], the efficacy was -106%. In addition, the AC50 was 5.01 µM (active) in assay [2], 12.6 µM (active) in assay [5] and 7.94 µM (active) in assay [6]. In addition, the result in assay [3] and in assay [4] was inactive.
As for `CN1CCN(CCCN2c3ccccc3Sc3ccc(C(F)(F)F)cc32)CC1`, the efficacy in assay [1] was -186%. The AC50 in assay [2] was 7.08 µM (active); in assay [5] it was 3.55 µM (active); in assay [6] it was 2.82 µM (active). Besides, the call in assay [3] and in assay [4] was inactive.
On to `O[C@@H]1CO[C@H]2[C@@H]1OC[C@@H]2O`, for which, in assay [1], the efficacy was 15.8%. Besides, the call in assay [2], in assay [3], in assay [4], in assay [5] and in assay [6] was inactive.
With `NNc1nncc2ccccc12`, the efficacy in assay [1] was -27.3%. Also, the outcome in assay [2], in assay [3], in assay [4], in assay [5] and in assay [6] was inactive.
As to `CC(CN(C)C)CN1c2ccccc2CCc2ccccc21` (stereo not given), the efficacy in assay [1] is 31.5%. In addition, the call in assay [2] and in assay [3] was inactive. The AC50 in assay [4] was 14.1 µM (active); in assay [5], 7.94 µM (active); in assay [6] it was 6.31 µM (active).
As to `Cc1ccc(O)c([C@H](CCN(C(C)C)C(C)C)c2ccccc2)c1`, the efficacy in assay [1] was 106%. Further, the AC50 was 12.6 µM (active) in assay [2], 14.1 µM (active) in assay [5] and 12.6 µM (active) in assay [6]. For the same compound, the result in assay [3] and in assay [4] was inactive.
On to `CN1CCN(C2=Nc3cc(Cl)ccc3Nc3ccccc32)CC1`, for which the efficacy in assay [1] is 95.2%. Also, the outcome in assay [2], in assay [3] and in assay [4] was inactive. The half-maximal activity concentration (AC50) was 15.8 µM (active) in assay [5] and 14.1 µM (active) in assay [6].
As for `OCCN1CCN(CCCN2c3ccccc3Sc3ccc(Cl)cc32)CC1`, the efficacy in assay [1] is 88.4%. Moreover, the AC50 was 6.31 µM (active) in assay [2], 5.63 µM (active) in assay [4], 2.82 µM (active) in assay [5] and 2.24 µM (active) in assay [6]. Moreover, in assay [3], the result was inactive.
For the compound `CNCC[C@@H](Oc1ccccc1C)c1ccccc1`, the efficacy in assay [1] was 103%. For the same compound, the compound was called inactive in assay [2], in assay [3] and in assay [4]. The AC50 in assay [5] and in assay [6] was 10 µM (active) in each case.
In the case of `C[C@H]1c2cccc(O)c2C(O)=C2C(=O)[C@]3(O)C(O)=C(C(N)=O)C(=O)[C@@H](N(C)C)[C@@H]3[C@@H](O)[C@@H]21`, the efficacy in assay [1] was 76.6%. Further, the compound was classed as inactive in assay [2], in assay [3] and in assay [4]. Besides, the AC50 in assay [5] is 25.1 µM (active); in assay [6] it was 20 µM (active).
Regarding `CN(C)c1nc(N(C)C)nc(N(C)C)n1`, the efficacy in assay [1] is 14.8%. Also, the compound was called inactive in assay [2], in assay [3], in assay [4], in assay [5] and in assay [6].
Turning to `CC/C(=C(\c1ccccc1)c1ccc(OCCN(C)C)cc1)c1ccccc1`, in assay [1], the efficacy is -205%. Besides, the AC50 was 1.12 µM (active) in assay [2], 1.26 µM (active) in assay [4], 1.41 µM (active) in assay [5] and 1.12 µM (active) in assay [6]. In addition, in assay [3], the compound was classed as inactive.
Regarding `CC(C)(C)NC(=O)[C@H]1CC[C@H]2[C@@H]3CC[C@H]4NC(=O)C=C[C@]4(C)[C@H]3CC[C@]12C`, in assay [1], the efficacy was 71.8%. Further, the call in assay [2], in assay [3], in assay [4], in assay [5] and in assay [6] was inactive.
Regarding `O=c1n(CCCN2CCN(c3cccc(Cl)c3)CC2)nc2ccccn12`, the efficacy in assay [1] was 33.5%. Further, the compound was called inactive in assay [2], in assay [3], in assay [4], in assay [5] and in assay [6].
Regarding `CC[C@]1(O)C[C@@H]2CN(CCc3c([nH]c4ccccc34)[C@@](C(=O)OC)(c3cc4c(cc3OC)N(C)[C@H]3[C@@](O)(C(=O)OC)[C@H](OC(C)=O)[C@]5(CC)C=CCN6CC[C@]43[C@@H]65)C2)C1`, in assay [1], the efficacy is -50.1% and 54.6%. In addition, the AC50 is 0.0009 µM (active) in assay [2]; 0.794 µM (active) in assay [5]; 1 µM (active) and 891 nM (active) in assay [6]. For the same compound, the outcome in assay [3] and in assay [4] was inactive.
With `N[C@@H](Cc1cc(I)c(Oc2cc(I)c(O)c(I)c2)c(I)c1)C(=O)O`, in assay [1], the efficacy is -10%. Also, the compound was called inactive in assay [2], in assay [3], in assay [4], in assay [5] and in assay [6].
Regarding `Cc1[nH]c(=O)c(C#N)cc1-c1ccncc1`, the efficacy in assay [1] is -19.3%. In addition, the compound was classed as inactive in assay [2], in assay [3], in assay [4], in assay [5] and in assay [6].
For the compound `Cc1ccc(-c2cc(C(F)(F)F)nn2-c2ccc(S(N)(=O)=O)cc2)cc1`, the efficacy in assay [1] is 26.9%. Moreover, the compound was called inactive in assay [2], in assay [3], in assay [4] and in assay [6]. In assay [5], the AC50 is 39.8 µM (active).
For the compound `CN(C)CCC=C1c2ccccc2C=Cc2ccccc21`, in assay [1], the efficacy was 108%. For the same compound, the compound was called inactive in assay [2], in assay [3] and in assay [4]. The AC50 in assay [5] was 11.2 µM (active); in assay [6], 10 µM (active).
`NCCC(O)(P(=O)(O)O)P(=O)(O)O`: the efficacy in assay [1] was -9.39%. Also, the call in assay [2], in assay [3], in assay [4], in assay [5] and in assay [6] was inactive.
As for `OCCN(CCO)c1nc(N2CCCCC2)c2nc(N(CCO)CCO)nc(N3CCCCC3)c2n1`, in assay [1], the efficacy is 489%. The compound was classed as inactive in assay [2], in assay [4], in assay [5] and in assay [6]. The AC50 in assay [3] is 25.1 µM (active).
Consider `Cc1cc(C)cc(OCC2CNC(=O)O2)c1` (stereo not given), for which the efficacy in assay [1] was -18.5%. Besides, the call in assay [2], in assay [3], in assay [4], in assay [5] and in assay [6] was inactive.
Consider `CN(C)CC/C=C1\c2ccccc2COc2ccccc21`, for which the efficacy in assay [1] was 117%. For the same compound, the compound was classed as inactive in assay [2], in assay [3] and in assay [4]. The AC50 in assay [5] was 20 µM (active); in assay [6], 14.1 µM (active).
